Measurements taken from PubChem BioAssay (NCATS).
Inconclusive results are not listed. Unmarked numbers belong to inactive results. Active and inactive are the calls of the source. The call rests on the fitted dose curve.

target: Nucleoprotein (Lymphocytic choriomeningitis virus (strain Armstrong)) (UniProt P09992); assay: qHTS for Inhibitors of the Functional Ribonucleoprotein Complex (vRNP) of Lymphocytic Choriomeningitis Arenaviruses (LCMV): LCMV Primary Screen - GLuc reporter signal (AID 1347086); conditions: LCMV minigenome vRNP cell assay, Gaussia luciferase reporter; series mostly up to 57.5 µM; activity change, negative = inhibition: at the top concentration; further: nearly all actives have a fitted effect of over 70% in size
On the % scale 0 is the no-effect control and ±100 the full control effect.

Sequence of Nucleoprotein (Lymphocytic choriomeningitis virus (strain Armstrong)) (P09992 whole entry, looked up): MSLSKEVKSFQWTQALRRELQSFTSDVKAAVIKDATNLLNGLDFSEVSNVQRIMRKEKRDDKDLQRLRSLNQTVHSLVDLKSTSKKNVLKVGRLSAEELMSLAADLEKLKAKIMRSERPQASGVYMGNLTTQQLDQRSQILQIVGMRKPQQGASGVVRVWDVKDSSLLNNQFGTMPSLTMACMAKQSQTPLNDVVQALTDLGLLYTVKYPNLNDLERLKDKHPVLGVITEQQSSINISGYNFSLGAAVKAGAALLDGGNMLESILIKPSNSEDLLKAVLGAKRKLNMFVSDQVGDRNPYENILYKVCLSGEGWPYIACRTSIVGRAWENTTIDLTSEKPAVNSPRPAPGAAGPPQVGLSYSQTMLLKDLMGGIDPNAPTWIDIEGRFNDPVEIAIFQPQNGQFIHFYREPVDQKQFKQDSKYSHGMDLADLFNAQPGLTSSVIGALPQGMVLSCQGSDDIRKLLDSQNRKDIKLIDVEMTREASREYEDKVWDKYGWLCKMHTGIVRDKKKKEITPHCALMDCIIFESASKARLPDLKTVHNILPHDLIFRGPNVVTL

| Structure (SMILES) | Potency | activity change, negative = inhibition |
| --- | --- | --- |
| OC[C@H]1O[C@@H](Oc2ccc(O)cc2)[C@H](O)[C@@H](O)[C@@H]1O | inactive | – |
| CC1(C)Oc2ccc(C#N)cc2[C@@H](N2CCCC2=O)[C@@H]1O | – | 6.54% |
| CC(=O)SCC(CC(=O)c1ccc(C)cc1)C(=O)O (centres undefined) | – | -2.43% |
| NC/C=C/C(=O)O | inactive | – |
| NS(=O)(=O)c1cc(C2(O)NC(=O)c3ccccc32)ccc1Cl (centres undefined) | – | -1.36% |
| CO[C@@]1(NC(=O)Cc2cccs2)C(=O)N2C(C(=O)O)=C(COC(N)=O)CS[C@@H]21 | – | -1.73% |
| CC(C)NCC(O)c1ccc(NS(C)(=O)=O)cc1 (centres undefined) | – | 9.44% |
| CCOC(=O)C1=C[C@@H](OC(CC)CC)[C@H](NC(C)=O)[C@@H](N)C1 | – | 10.9% |
| CC(C)(C)NCC(O)COc1cccc2c1C[C@H](O)[C@H](O)C2 (some centres undefined) | – | 8.03% |
| COc1cc(NS(=O)(=O)c2ccc(N)cc2)nc(C)n1 | – | 1.58% |
| Cc1onc(-c2ccccc2)c1C(=O)Cl | – | 2.06% |
| O=C(Oc1ccccc1C(=O)O)c1ccccc1O | – | 14.9% |
| O=c1[nH]c(=O)n([C@H]2C[C@H](O)[C@@H](CO)O2)cc1I | – | 45.5% |
| Cn1c([N+](=O)[O-])cnc1COC(N)=O | – | 12.6% |
| O=C(O)CCCC[C@@H]1SC[C@@H]2NC(=O)N[C@@H]21 | – | -0.787% |
| COc1c2occc2cc2ccc(=O)oc12 | – | 13.9% |
| NS(=O)(=O)c1cc(C(=O)NN2C[C@H]3[C@H]4CCC(C4)[C@H]3C2)ccc1Cl | – | -2.14% |
| CC(C)CN(C[C@@H](O)[C@H](Cc1ccccc1)NC(=O)O[C@H]1CO[C@H]2OCC[C@H]21)S(=O)(=O)c1ccc(N)cc1 | – | -1.49% |
| CC(C)c1ccc2oc3nc(N)c(C(=O)O)cc3c(=O)c2c1 | inactive | – |
| O=C(Oc1ccccc1)c1ccccc1O | – | 8.84% |

| Structure (SMILES) | Potency | activity change, negative = inhibition |
| --- | --- | --- |
| NC(=O)c1ncn([C@@H]2O[C@H](CO)[C@@H](O)[C@H]2O)c1O | inactive | – |
| COc1ccc(C2C(=O)c3ccccc3C2=O)cc1 | – | 11.1% |
| NCCNCCNCCNCCN | – | -1.94% [at 11.5 µM] |
| NC(=S)N/N=C/c1cccnc1 | – | -2.6% |
| CCCc1nn(C)c2c(=O)[nH]c(-c3cc(S(=O)(=O)N4CCN(C)CC4)ccc3OCC)nc12 | inactive | – |
| CC(=O)O[C@@H]1C(=O)O[C@@H]2[C@H]1OC(=O)[C@@H]2OC(C)=O | – | -9.08% |
| Cc1cccn2c(=O)c(-c3nnn[nH]3)cnc12 | – | -4.65% [at 24.7 µM] |
| CCOC(=O)/C=C(C)/C=C/C=C(C)/C=C/c1c(C)cc(OC)c(C)c1C | – | -10.1% |
| CN[C@@H]1[C@H](O)[C@H](NC)[C@H]2O[C@@]3(O)C(=O)C[C@@H](C)O[C@H]3O[C@@H]2[C@H]1O | – | 13.6% |
| Cn1cc(S(C)=O)c(=O)c2ccc(F)cc21 (centres undefined) | – | -0.571% |
| CC(N)CCCC(C)(C)O (centres undefined) | – | -2.34% |
| C=CCN1CCc2nc(N)sc2CC1 | – | 2.23% |
| Nc1ccc(S(=O)(=O)Nc2ccccn2)cc1 | inactive | – |
| CC(=O)Nc1ccc(C(=O)O)cc1 | inactive | – |
| CC(=O)OCC(=O)[C@H]1CC[C@H]2[C@@H]3CCC4=CC(=O)CC[C@]4(C)[C@H]3CC[C@]12C | – | 37.3% |
| C[C@H]1C[C@@H]2[C@H]([C@@H](O)C[C@@]3(C)[C@H]2CC[C@]3(O)C(=O)CO)[C@@]2(C)C=CC(=O)C=C12 | – | 89.6% |
| NC(=O)CC[C@@H]1NC(=O)[C@H](Cc2ccccc2)NC(=O)[C@H](Cc2ccc(O)cc2)NC(=O)CCSSC[C@@H](C(=O)N2CCC[C@H]2C(=O)N[C@@H](CCCN=C(N)N)C(=O)NCC(N)=O)NC(=O)[C@H](CC(N)=O)NC1=O | – | 14.8% |
| Cc1oc(=O)oc1CN1CCN(c2cc3c(cc2F)c(=O)c(C(=O)O)c2n3C(C)S2)CC1 (centres undefined) | inactive | – |
| N#CCC(=O)NN | – | -5.32% |
